HSF1 inhib: HSF1 inhibition | AID 2098 | NIH3T3-HGL HSE-luciferase, MG132-induced, luminescence 8 h; stronger effect = lower value | activity change, negative = inhibition, % at 7.5 µM (by protocol) | 300,000 compounds, 0.77% hits;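 active = more than half of replicate wells show activity change below -50%, luminescence cut by over half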;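 note: luciferase reports HSF-1 transcriptional activity via heat shock element; 0% = median of DMSO wells and -100% = zero luminescence signal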
TROY NFkB inh: blocks TROY-dependent signaling in reporter cells; Q293 LMP1-TROYcd NF-kB luciferase reporter, 4 h; inhibition, % at 10 µM; 360,000 compounds, 0.98% hits; AID 1347056;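 active = compounds whose plate-normalised and pattern-corrected inhibition of the luciferase reporter signal at the single screening dose is 50% or more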
LGR2 inh: Drosophila LGR2 receptor signaling inhibition. 380,000 compounds, 0.35% hits. AID 720647. inhibition, % at 9.99 µM. HEK293 LGR2, CRE-luciferase, bursicon-stimulated, 4 h;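 active = drop in luminescence signal, shown as inhibition above about 50% in the replicate tests, limit read from the data, passing the limit was not always enough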;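 note: agonist challenge used bursicon conditioned medium at about half maximal strength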
LMP1 NFkB inh: inhibitors of Epstein-Barr LMP1-induced NF-kappaB reporter. AID 504558. LMP1-induced NF-kappaB luciferase reporter cells, luminescence. inhibition, % at 12.5 µM. 350,000 compounds, 0.69% hits; in the data active = inhibition above about 41%;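 note: 0% = neutral control wells and 100% = reference inhibitor control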
TWEAK-Fn14 inh: TWEAK-Fn14 signaling inhibition; TWEAK-stimulated Fn14 reporter cells, luciferase luminescence, 8 h; inhibition, % at 10 µM; 360,000 compounds, 2% hits; AID 1159606; in the data active = inhibition above about 50%
HSF-1 act: increases HSF-1 driven luciferase reporter signal; NIH3T3-HGL HSF-1 luciferase reporter, MG132, 8 h; 100% = twice DMSO control signal; activation, % at 9 µM; 300,000 compounds, 1.7% hits;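 active = mean replicate activation of at least 50% with a set share of replicates each reaching 50%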;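 note: 0% = median of the neutral control wells and 100% = twice that signal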
* = called active by the depositor; nt = no result given. Hits are enriched below; roughly 3.6% of the tested compounds scored in any of these assays.

SMILES | HSF1 inhib | TROY NFkB inh | LGR2 inh | LMP1 NFkB inh | TWEAK-Fn14 inh | HSF-1 act
O=C(Nc1ccccn1)c1ccc(-c2ccccc2)cc1 | -4.4 | 54.4* | 70.3* | 47.0* | 89.3* | -3.0
CCN1/C(=C/C=C/c2oc3ccc(-c4ccccc4)cc3[n+]2CC)Oc2ccc(-c3ccccc3)cc21 | 61.8 | -0.7 | 36.7 | 43.5* | 55.9* | 102.8*
CCc1ccc(N2CC(C(=O)Nc3ccc4c(c3)OCCO4)CC2=O)cc1 (stereo unspecified) | -28.1 | 55.3* | 13.3 | 10.0 | 51.1* | -41.2
COc1ccc2c3c(n(C)c2c1)[C@@H](CO)N(Cc1ccc2c(c1)OCO2)CC31CCN(C)CC1 | nt | nt | 18.3 | nt | nt | nt
CCCC#Cc1cnc2c(c1)C(=O)N([C@H](C)CO)C[C@@H](C)[C@H](CN(C)C(=O)c1cccnc1)O2 | nt | nt | 8.8 | nt | nt | nt
O=C(C[C@@H]1CC[C@H](NC(=O)C2CCOCC2)[C@@H](CO)O1)Nc1ccc(-c2ccccc2)cc1 | nt | nt | 5.6 | nt | nt | nt
CCCNC(=O)N[C@@H]1CC[C@H](CC(=O)NC2CCC2)O[C@H]1CO | nt | nt | -2.4 | nt | nt | nt
Cc1cccc(NC(=S)NCC23C=CC(O2)C2C(=O)N(c4ccc(Cl)cc4)C(=O)C23)c1 (stereo unspecified) | 68.5 | -24.4 | 12.1 | -4.9 | -2.1 | 98.0*
COc1ccc(C(=O)Nc2cnccn2)cc1[N+](=O)[O-] | -3.3 | -2.3 | 13.4 | 2.3 | 6.3 | -2.1
Cc1oc(-c2ccccc2F)nc1CS(=O)(=O)CC(=O)NCCCN1CCN(C)CC1 | 99.7 | 8.7 | 12.7 | 3.8 | -9.9 | 147.9*
COc1ccc(C2NC3=C(CCC3)C3(C#N)C(OC)(OC)N=C(N)C23C#N)cc1 (stereo unspecified) | -24.5 | 53.8* | nt | 62.4* | 95.8* | -33.0
CC1(C)CC(=O)C(C(c2cccnc2)C2C(=O)CC(C)(C)CC2=O)C(=O)C1 | -89.5* | -11.6 | nt | -5.6 | 6.1 | -91.8
OCc1cc(C(O)CNCCCCCCOCCCCc2ccccc2)ccc1O (stereo unspecified) | 4.8 | 10.8 | 0.9 | 55.2* | -3.7 | -5.3
Cn1c(N)c(C(C[N+](=O)[O-])c2c(F)cccc2Cl)c(=O)n(C)c1=O (stereo unspecified) | 7.2 | 2.5 | 19.9 | -1.3 | 2.0 | 7.1
CCCc1cc(=O)[nH]c(SCC(=O)N2N=C(c3ccc(Cl)cc3)CC2c2ccco2)n1 (stereo unspecified) | 0.9 | 28.7 | -26.4 | -6.8 | 69.0* | 16.9
NC(=S)N/N=C/c1coc2cc(Br)ccc2c1=O | -5.7 | -17.0 | 0.9 | 1.8 | 12.6 | -3.0
COc1ccc(C(=O)c2ccc(N3CCN(C(=O)c4ccc(F)cc4)CC3)c(F)c2)cc1Br | -0.2 | 43.9 | nt | 10.3 | 61.4* | 20.1
C[C@H](CO)N1C[C@H](C)[C@H](CN(C)C(=O)Nc2ccc(F)cc2)Oc2ccc(NS(=O)(=O)c3ccccc3)cc2CC1=O | nt | nt | -20.8 | nt | nt | nt
c1ccc(SCCOCCN2CCOCC2)cc1 | 25.2 | -13.3 | -8.1 | -0.8 | 1.0 | 64.3*
COc1cccc(-c2cc3onc(-c4ccccc4)c3c(=O)n2C)c1 | nt | 61.2* | 25.5 | -15.7 | 70.4* | nt
Cc1noc(C)c1S(=O)(=O)Nc1ccc2c(c1)CC(=O)N([C@H](C)CO)C[C@H](C)[C@H](CN(C)C(=O)NC(C)C)O2 | nt | nt | 12.1 | nt | nt | nt
NC(=S)N/N=C/c1coc2c(ccc3ccccc32)c1=O | 16.3 | 26.9 | -53.8 | 0.1 | 51.1* | 20.0
COc1ccc(S(=O)(=O)N2CCc3cc(OC)c(OC)cc3C2)cc1 | -1.6 | 2.0 | -11.6 | -11.3 | 6.5 | -17.7
COc1ccc(NC(=O)N[C@@H]2CC[C@H](CCn3cc(-c4ccccn4)nn3)O[C@@H]2CO)cc1 | nt | nt | 16.2 | nt | nt | nt
COc1ccc(S(=O)(=O)N(C)C[C@@H]2Oc3c(NC(=O)Nc4c(C)noc4C)cccc3C(=O)N([C@@H](C)CO)C[C@@H]2C)cc1 | nt | nt | -5.9 | nt | nt | nt
SMILES | HSF1 inhib | TROY NFkB inh | LGR2 inh | LMP1 NFkB inh | TWEAK-Fn14 inh | HSF-1 act
COc1ccc(NC(=O)Nc2ccc3c(c2)CC(=O)N([C@@H](C)CO)C[C@H](C)[C@@H](CN(C)S(=O)(=O)c2c(C)noc2C)O3)cc1 | nt | nt | -2.3 | nt | nt | nt
O=c1c2c(-c3ccccc3)csc2nc2c3ccccc3c(NCCN3CCOCC3)nn12 | 14.6 | 6.2 | 63.7* | -46.0 | -18.9 | 43.9
Cc1cc2oc(=O)cc(COC(=O)c3n[nH]c4ccccc34)c2cc1C | 26.0 | -10.7 | -56.8 | -19.0 | -16.2 | 51.4*
CO[C@@H]1CN(C)C(=O)c2cc(NS(=O)(=O)c3cccc(C)c3)ccc2OC[C@@H](C)NC[C@@H]1C | nt | nt | 3.5 | nt | nt | nt
C[C@H](CO)N1C[C@H](C)[C@@H](CN(C)S(=O)(=O)c2ccc(Cl)cc2)Oc2ccc(N(C)C)cc2CC1=O | nt | nt | -8.4 | nt | nt | nt
COc1ccc(OC)c(/C=C/c2ccc3cccc(O)c3n2)c1 | 9.9 | -11.3 | -26.2 | 17.6 | -9.1 | 43.2

Bioassay records deposited in PubChem BioAssay by several laboratories.
